# How the values were obtained:
# Experiment in all cases: DAPPL (digital affinity profiling via proximity ligation, sequencing); 10 mM Tris-HCl pH 7.5, 50 mM NaCl, 1 mM DTT, 4% glycerol, room temperature, 30 min; GST-TFs on glutathione beads, 16-mer random dsDNA library, 0.1% formaldehyde crosslink after washing; high values mean tight binding
# FEV = target: T1, FEV (Homo sapiens, UniProt Q99581 1-238); conditions: protein: recombinant; tags: N-terminal GST; dsDNA, one strand shown
# T1 sequence: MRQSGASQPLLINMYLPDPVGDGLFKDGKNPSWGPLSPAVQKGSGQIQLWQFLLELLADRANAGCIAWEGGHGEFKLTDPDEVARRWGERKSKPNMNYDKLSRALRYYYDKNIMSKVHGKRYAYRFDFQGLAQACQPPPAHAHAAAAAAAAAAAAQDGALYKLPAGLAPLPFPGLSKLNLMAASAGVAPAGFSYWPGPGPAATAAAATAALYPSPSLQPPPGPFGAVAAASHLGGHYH
# Procedure, shortened: (§1)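 Pools of DNA-barcoded human transcription factors, expressed in yeast as GST fusions on glutathione beads and combined with a tag-only sample, were incubated with 200 nmole of a 16-mer random double-stranded DNA library. Incubation took 30 min at room temperature in Tris/NaCl/DTT/glycerol buffer and was followed by washing, 0.1% formaldehyde crosslinking, proximity ligation (BsaI/T4 ligase, 1 h, 37 °C), PCR amplification and sequencing on an Illumina NextSeq500. Binding signal is the ratio of a hexamer's read frequency for a factor to its frequency for the tag-only sample.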
# ETV5 = ETV5 (Homo sapiens, UniProt P41161 1-510); conditions: protein: recombinant; tags: N-terminal GST; dsDNA, one strand shown
# Sequence of ETV5 (P41161 whole entry): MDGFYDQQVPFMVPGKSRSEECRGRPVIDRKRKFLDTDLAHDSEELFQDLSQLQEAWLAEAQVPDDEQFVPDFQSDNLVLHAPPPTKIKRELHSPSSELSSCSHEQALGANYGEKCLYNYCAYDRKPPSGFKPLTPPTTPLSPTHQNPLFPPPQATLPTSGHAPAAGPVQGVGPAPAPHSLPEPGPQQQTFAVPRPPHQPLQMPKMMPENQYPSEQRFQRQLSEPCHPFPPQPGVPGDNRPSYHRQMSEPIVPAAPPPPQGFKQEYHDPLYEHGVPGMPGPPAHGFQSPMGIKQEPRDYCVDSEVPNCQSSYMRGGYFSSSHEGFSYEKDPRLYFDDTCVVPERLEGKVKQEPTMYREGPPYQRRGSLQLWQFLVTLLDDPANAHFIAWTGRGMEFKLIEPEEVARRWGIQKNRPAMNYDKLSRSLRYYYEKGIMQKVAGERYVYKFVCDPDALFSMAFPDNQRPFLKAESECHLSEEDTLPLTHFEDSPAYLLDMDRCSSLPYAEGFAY
# Procedure, shortened: as §1
# HSF1 = HSF1 (Homo sapiens, UniProt Q00613 1-529); conditions: protein: recombinant; tags: N-terminal GST; chain copies: 3; dsDNA, one strand shown
# Sequence of HSF1 (Q00613 whole entry): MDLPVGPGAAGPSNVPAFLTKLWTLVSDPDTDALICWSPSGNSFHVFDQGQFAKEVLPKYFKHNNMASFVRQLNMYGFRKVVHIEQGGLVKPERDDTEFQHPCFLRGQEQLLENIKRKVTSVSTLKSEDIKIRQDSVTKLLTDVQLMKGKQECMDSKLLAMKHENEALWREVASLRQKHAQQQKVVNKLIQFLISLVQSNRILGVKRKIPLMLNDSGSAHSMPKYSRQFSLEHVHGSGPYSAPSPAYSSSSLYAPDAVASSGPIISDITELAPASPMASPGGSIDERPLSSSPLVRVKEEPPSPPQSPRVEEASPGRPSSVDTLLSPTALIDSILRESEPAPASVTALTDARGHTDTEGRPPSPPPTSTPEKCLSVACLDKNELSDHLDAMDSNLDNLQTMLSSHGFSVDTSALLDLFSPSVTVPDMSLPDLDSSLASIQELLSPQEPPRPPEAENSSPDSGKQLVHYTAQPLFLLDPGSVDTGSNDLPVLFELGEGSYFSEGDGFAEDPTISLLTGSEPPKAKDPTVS
# Procedure, shortened: as §1
# SPIC = target: T2, SPIC (Homo sapiens, UniProt Q8N5J4 1-248); conditions: protein: recombinant; tags: N-terminal GST; dsDNA, one strand shown
# T2 sequence: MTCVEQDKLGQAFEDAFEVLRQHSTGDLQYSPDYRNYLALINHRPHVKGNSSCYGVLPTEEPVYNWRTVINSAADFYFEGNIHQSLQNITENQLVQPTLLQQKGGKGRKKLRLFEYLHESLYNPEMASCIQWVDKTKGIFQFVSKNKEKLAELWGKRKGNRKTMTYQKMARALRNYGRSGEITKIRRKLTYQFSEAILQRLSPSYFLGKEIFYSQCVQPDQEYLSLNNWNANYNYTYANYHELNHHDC
# Procedure, shortened: as §1
# ELF4 = ELF4 (Homo sapiens, UniProt Q99607 1-663); conditions: protein: recombinant; tags: N-terminal GST; dsDNA, one strand shown
# Sequence of ELF4 (Q99607 whole entry): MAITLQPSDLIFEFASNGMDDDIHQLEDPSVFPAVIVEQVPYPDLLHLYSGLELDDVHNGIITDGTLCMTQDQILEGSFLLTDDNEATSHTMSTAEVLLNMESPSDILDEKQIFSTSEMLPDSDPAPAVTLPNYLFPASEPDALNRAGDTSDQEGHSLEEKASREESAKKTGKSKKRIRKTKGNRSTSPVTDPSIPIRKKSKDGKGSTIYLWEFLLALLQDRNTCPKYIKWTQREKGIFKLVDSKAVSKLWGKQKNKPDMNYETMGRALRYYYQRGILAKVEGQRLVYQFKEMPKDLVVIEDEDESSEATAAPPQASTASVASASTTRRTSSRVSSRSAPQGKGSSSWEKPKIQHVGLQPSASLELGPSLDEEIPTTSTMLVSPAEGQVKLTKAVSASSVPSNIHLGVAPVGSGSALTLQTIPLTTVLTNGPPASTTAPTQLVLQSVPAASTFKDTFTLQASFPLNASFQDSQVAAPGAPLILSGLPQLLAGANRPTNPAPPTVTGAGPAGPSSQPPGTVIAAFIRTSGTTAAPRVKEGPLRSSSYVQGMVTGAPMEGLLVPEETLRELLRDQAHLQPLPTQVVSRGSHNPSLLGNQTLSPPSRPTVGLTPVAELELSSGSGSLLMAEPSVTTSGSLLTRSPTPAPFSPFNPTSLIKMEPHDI
# Procedure, shortened: as §1
# ELK4 = target: T3, ELK4 (Homo sapiens, UniProt P28324-2 1-405); conditions: protein: recombinant; tags: N-terminal GST; dsDNA, one strand shown
# T3 sequence: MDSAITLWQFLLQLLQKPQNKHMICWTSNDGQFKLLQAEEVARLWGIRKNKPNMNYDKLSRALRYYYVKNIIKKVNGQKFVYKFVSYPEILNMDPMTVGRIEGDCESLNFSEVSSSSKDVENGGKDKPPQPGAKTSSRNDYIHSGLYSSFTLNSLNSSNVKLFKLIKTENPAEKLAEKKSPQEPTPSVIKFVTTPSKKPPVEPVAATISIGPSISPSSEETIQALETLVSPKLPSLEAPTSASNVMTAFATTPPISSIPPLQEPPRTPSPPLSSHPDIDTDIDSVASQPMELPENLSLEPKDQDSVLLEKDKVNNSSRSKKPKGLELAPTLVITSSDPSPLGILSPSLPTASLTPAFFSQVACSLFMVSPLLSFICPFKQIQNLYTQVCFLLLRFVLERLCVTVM
# Procedure, shortened: as §1
# ETV2 = target: T4, ETV2 (Homo sapiens, UniProt O00321 1-342); conditions: protein: recombinant; tags: N-terminal GST; dsDNA, one strand shown
# T4 sequence: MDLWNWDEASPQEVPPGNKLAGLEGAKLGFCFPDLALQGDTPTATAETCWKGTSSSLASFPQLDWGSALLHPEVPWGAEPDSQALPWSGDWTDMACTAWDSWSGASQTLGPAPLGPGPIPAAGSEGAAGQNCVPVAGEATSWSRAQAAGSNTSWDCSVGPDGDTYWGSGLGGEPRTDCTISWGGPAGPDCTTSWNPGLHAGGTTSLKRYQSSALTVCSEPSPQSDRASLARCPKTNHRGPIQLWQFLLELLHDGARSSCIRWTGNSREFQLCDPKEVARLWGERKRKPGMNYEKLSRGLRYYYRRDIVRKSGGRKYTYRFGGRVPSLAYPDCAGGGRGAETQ
# Procedure, shortened: as §1
# ELF3 = target: T5, ELF3 (Homo sapiens, UniProt P78545 1-371); conditions: protein: recombinant; tags: N-terminal GST; dsDNA, one strand shown
# T5 sequence: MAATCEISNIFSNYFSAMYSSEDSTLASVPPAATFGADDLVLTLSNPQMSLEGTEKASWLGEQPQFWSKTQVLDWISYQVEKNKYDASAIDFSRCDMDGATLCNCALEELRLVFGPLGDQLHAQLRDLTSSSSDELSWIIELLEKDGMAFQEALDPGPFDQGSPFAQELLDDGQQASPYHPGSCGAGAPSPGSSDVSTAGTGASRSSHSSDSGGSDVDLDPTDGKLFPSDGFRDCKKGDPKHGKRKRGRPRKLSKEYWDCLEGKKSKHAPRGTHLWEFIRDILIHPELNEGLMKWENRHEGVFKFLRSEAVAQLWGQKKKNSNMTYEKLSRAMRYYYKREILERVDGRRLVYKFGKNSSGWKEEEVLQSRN
# Procedure, shortened: as §1
# CRX = CRX (Homo sapiens, UniProt O43186 1-299); conditions: protein: recombinant; tags: N-terminal GST; dsDNA, one strand shown
# Sequence of CRX (O43186 whole entry): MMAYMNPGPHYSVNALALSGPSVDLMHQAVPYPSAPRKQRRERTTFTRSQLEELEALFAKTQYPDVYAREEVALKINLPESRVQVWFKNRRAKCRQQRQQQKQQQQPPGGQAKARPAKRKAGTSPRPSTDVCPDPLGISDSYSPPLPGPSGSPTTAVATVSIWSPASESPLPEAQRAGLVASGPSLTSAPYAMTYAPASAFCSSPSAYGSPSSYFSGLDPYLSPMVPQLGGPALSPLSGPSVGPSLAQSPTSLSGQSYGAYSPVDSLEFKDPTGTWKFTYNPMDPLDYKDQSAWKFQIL
# Procedure, shortened: as §1
# ETV1 = ETV1 (Homo sapiens, UniProt P50549 1-477); conditions: protein: recombinant; tags: N-terminal GST; dsDNA, one strand shown
# Sequence of ETV1 (P50549 whole entry): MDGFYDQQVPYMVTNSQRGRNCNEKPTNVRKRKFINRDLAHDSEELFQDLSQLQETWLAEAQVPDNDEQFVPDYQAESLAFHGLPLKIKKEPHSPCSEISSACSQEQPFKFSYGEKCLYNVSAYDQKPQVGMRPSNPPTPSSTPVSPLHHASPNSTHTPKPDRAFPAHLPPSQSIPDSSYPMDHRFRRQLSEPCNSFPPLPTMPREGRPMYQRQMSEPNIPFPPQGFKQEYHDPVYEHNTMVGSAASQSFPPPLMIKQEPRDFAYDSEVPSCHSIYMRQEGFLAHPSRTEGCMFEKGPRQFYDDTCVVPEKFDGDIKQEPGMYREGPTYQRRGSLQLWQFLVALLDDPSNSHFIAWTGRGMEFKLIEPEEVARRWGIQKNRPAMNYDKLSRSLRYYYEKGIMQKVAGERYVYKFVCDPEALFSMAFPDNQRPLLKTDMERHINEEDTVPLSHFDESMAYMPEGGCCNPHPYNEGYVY
# Procedure, shortened: as §1
Sequence,binding signal (FEV),binding signal (ETV5),binding signal (HSF1),binding signal (SPIC),binding signal (ELF4),binding signal (ELK4),binding signal (ETV2),binding signal (ELF3),binding signal (CRX),binding signal (ETV1)
TCTCCG,"1.69 fold enrichment (6-mer frequency, TF over GST control)","1.61 fold enrichment (6-mer frequency, TF over GST control)","1.43 fold enrichment (6-mer frequency, TF over GST control)","1.55 fold enrichment (6-mer frequency, TF over GST control)","1.59 fold enrichment (6-mer frequency, TF over GST control)","1.68 fold enrichment (6-mer frequency, TF over GST control)","1.47 fold enrichment (6-mer frequency, TF over GST control)","1.2 fold enrichment (6-mer frequency, TF over GST control)","1.37 fold enrichment (6-mer frequency, TF over GST control)","1.48 fold enrichment (6-mer frequency, TF over GST control)"
ACTTAA,"1.15 fold enrichment (6-mer frequency, TF over GST control)","1.2 fold enrichment (6-mer frequency, TF over GST control)","1.67 fold enrichment (6-mer frequency, TF over GST control)","1.25 fold enrichment (6-mer frequency, TF over GST control)","1.19 fold enrichment (6-mer frequency, TF over GST control)","1.14 fold enrichment (6-mer frequency, TF over GST control)","1.16 fold enrichment (6-mer frequency, TF over GST control)","1.15 fold enrichment (6-mer frequency, TF over GST control)","2.66 fold enrichment (6-mer frequency, TF over GST control)","1.25 fold enrichment (6-mer frequency, TF over GST control)"
ACGGCT,"1.2 fold enrichment (6-mer frequency, TF over GST control)","1.13 fold enrichment (6-mer frequency, TF over GST control)","1.13 fold enrichment (6-mer frequency, TF over GST control)","1.1 fold enrichment (6-mer frequency, TF over GST control)","1.1 fold enrichment (6-mer frequency, TF over GST control)","1.14 fold enrichment (6-mer frequency, TF over GST control)","1.07 fold enrichment (6-mer frequency, TF over GST control)","1.13 fold enrichment (6-mer frequency, TF over GST control)","1.36 fold enrichment (6-mer frequency, TF over GST control)","1.05 fold enrichment (6-mer frequency, TF over GST control)"
ATTCAA,"1.27 fold enrichment (6-mer frequency, TF over GST control)","1.32 fold enrichment (6-mer frequency, TF over GST control)","1.32 fold enrichment (6-mer frequency, TF over GST control)","1.32 fold enrichment (6-mer frequency, TF over GST control)","1.34 fold enrichment (6-mer frequency, TF over GST control)","1.39 fold enrichment (6-mer frequency, TF over GST control)","1.38 fold enrichment (6-mer frequency, TF over GST control)","1.38 fold enrichment (6-mer frequency, TF over GST control)","1.36 fold enrichment (6-mer frequency, TF over GST control)","1.32 fold enrichment (6-mer frequency, TF over GST control)"
TTTCCA,"1.34 fold enrichment (6-mer frequency, TF over GST control)","1.28 fold enrichment (6-mer frequency, TF over GST control)","2.18 fold enrichment (6-mer frequency, TF over GST control)","1.18 fold enrichment (6-mer frequency, TF over GST control)","1.39 fold enrichment (6-mer frequency, TF over GST control)","1.39 fold enrichment (6-mer frequency, TF over GST control)","1.22 fold enrichment (6-mer frequency, TF over GST control)","1.19 fold enrichment (6-mer frequency, TF over GST control)","1.61 fold enrichment (6-mer frequency, TF over GST control)","1.22 fold enrichment (6-mer frequency, TF over GST control)"
AGGCTC,"1.06 fold enrichment (6-mer frequency, TF over GST control)","1.02 fold enrichment (6-mer frequency, TF over GST control)","1.14 fold enrichment (6-mer frequency, TF over GST control)","1.15 fold enrichment (6-mer frequency, TF over GST control)","1.07 fold enrichment (6-mer frequency, TF over GST control)","1.06 fold enrichment (6-mer frequency, TF over GST control)","1.01 fold enrichment (6-mer frequency, TF over GST control)","1.02 fold enrichment (6-mer frequency, TF over GST control)","1.29 fold enrichment (6-mer frequency, TF over GST control)","1.06 fold enrichment (6-mer frequency, TF over GST control)"
AAGAAT,"1.09 fold enrichment (6-mer frequency, TF over GST control)","1.11 fold enrichment (6-mer frequency, TF over GST control)","1.83 fold enrichment (6-mer frequency, TF over GST control)","1.08 fold enrichment (6-mer frequency, TF over GST control)","1.24 fold enrichment (6-mer frequency, TF over GST control)","1.09 fold enrichment (6-mer frequency, TF over GST control)","1.12 fold enrichment (6-mer frequency, TF over GST control)","1.17 fold enrichment (6-mer frequency, TF over GST control)","1.43 fold enrichment (6-mer frequency, TF over GST control)","1.15 fold enrichment (6-mer frequency, TF over GST control)"
ACGATA,"1.12 fold enrichment (6-mer frequency, TF over GST control)","1.16 fold enrichment (6-mer frequency, TF over GST control)","1.17 fold enrichment (6-mer frequency, TF over GST control)","1.38 fold enrichment (6-mer frequency, TF over GST control)","1.22 fold enrichment (6-mer frequency, TF over GST control)","1.18 fold enrichment (6-mer frequency, TF over GST control)","1.22 fold enrichment (6-mer frequency, TF over GST control)","1.04 fold enrichment (6-mer frequency, TF over GST control)","1.26 fold enrichment (6-mer frequency, TF over GST control)","1.15 fold enrichment (6-mer frequency, TF over GST control)"

# Reference: article PMC7862700, “An all-to-all approach to the identification of sequence-specific readers for epigenetic DNA modifications on cytosine”
